Assay results reported in PubChem BioAssay (NCATS).
Results filed as inconclusive are left out. Activity calls are given as the source filed them. Unless noted, the call rests on the fitted dose curve; in most records, active means well fitted curve in the direction sought with a large enough effect; inconclusive means small, poorly fitted or top-dose-only effect, or another doubt; inactive means no such curve, though single readings can be large; an effect the other way counts as inactive or inconclusive.

What was measured:
[1] = Validation of Assay for Modulators of Lamin A Splicing (AID 1459; active means well fitted curve in the direction sought with a large enough effect in the signal ratio; the % refers to the signal ratio;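 further: cells exposed to compound for two days before reading; 0% is about no effect; ratio rise marks activators and ratio drop marks inhibitors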)
Outline: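 S3 HeLa stably expressing lamin A-EGFP splicing minigene and DsRed2, 600 cells/well in Opti-MEM with 2% FBS, treated 48 h at 37C; laser-scanning cytometry gives GFP/RFP total intensity ratio; ancitabine positive control, 0.5% DMSO vehicle.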

[2] = molecular target: DNA repair nuclease/redox regulator APEX1 (Homo sapiens) (UniProt P27695); test: qHTS Validation Assay for Inhibitors of the Human Apurinic/apyrimidinic Endonuclease 1 (APE1) (AID 1705;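 further: TAMRA fluorescence gain over two minutes as APE1 cuts a quenched THF abasic duplex; series mostly up to about 57 µM; on the % scale 0 is the no-effect control and ±100 the full control effect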)
Outline: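 Fluorogenic double-stranded THF abasic-site substrate (5'-TAMRA/3'-BHQ-2), 50 nM final. Enzyme preincubated with compound 15 min at room temperature, then substrate added. Kinetic fluorescence (ex 525/em 598 nm) read three times at 60 s intervals; activity taken as third-minus-first read difference.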

[3] = molecular target: ATP-dependent DNA helicase Q1 (Homo sapiens) (UniProt P46063); test: qHTS Validation Assay for Inhibitors of RecQ-Like Dna Helicase 1 (RECQ1) (AID 2353);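 further: plate controls were DMSO vehicle for no effect and enzyme-free control for full effect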
Outline: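 RECQ1T1 50 nM; forked duplex (20 bp + 30-nt ss tails) 200 nM, ATP 2 mM final; pH 8.0, 2 mM MgCl2, 2.5 ug/ml poly(dI-dC); 15 min compound preincubation; discontinuous kinetic read over 2 h at RT.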

[4] = Quantitative high throughput screen for delayed death inhibitors of the malarial parasite plastid, 96 hour incubation (AID 488745); further: potency means the concentration at half of the fitted maximal effect; nearly all actives have a fitted effect of over 70% in size
Outline: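 Two-generation (96 h) exposure of luciferase-reporter P. falciparum in erythrocytes, 2% hematocrit, 0.1% parasitemia final, 37 C, 5% CO2, RPMI 1640 with 0.5% Albumax. Growth inhibition scored by reduced luminescence.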

[5] = Quantitative high throughput screen for delayed death inhibitors of the malarial parasite plastid, 48 hour incubation (AID 488752); further: potency means the concentration at half of the fitted maximal effect; nearly all actives have a fitted effect of over 65% in size
Outline: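 Cultures: infected erythrocytes at final 2% hematocrit and 0.1% parasitemia in Albumax-supplemented RPMI. Parasites express integrated firefly luciferase. Incubation with compound lasts 48 h before luminescent detection of remaining reporter activity.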

[6] = molecular target: Thyrotropin receptor (Homo sapiens) (UniProt P16473); test: qHTS Assay for Antagonists of the Thyroid Stimulating Hormone Receptor (AID 488980); further: series mostly up to about 58 µM; 0% is about no effect
Outline: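 TSHR-transfected HEK293 cells (2000/well) in HEPES-buffered HBSS with 70 uM RO 20-1724 were stimulated with 4 nM TSH (EC80, final) in the presence of compound. cAMP was measured by HTRF competition after lysis and 30 min at RT.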

[7] = molecular target: Thyrotropin-releasing hormone receptor (Homo sapiens) (UniProt P34981); test: qHTS for Small Molecule Agonists and Allosteric Enhancers of Human TRH Receptor: Validation Screen for Agonists (AID 493127;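 active means calcium activation more than 3 SD above the typical response in the agonist read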;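 further: intracellular calcium rise by fluo-8 fluorescence before TRH EC20 addition; 0% is about no effect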); settings: TRH receptor agonist cell assay; at 2 µM; stronger effect = higher value
Outline: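 Kinetic fluorescence assay of agonist-induced calcium release: overnight-plated TRHR cells, room-temperature fluo-8 loading, baseline then compound addition with per-second reads.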

[8] = molecular target: Galactokinase (Homo sapiens) (UniProt P51570); test: qHTS Validation Assay for Inhibitors of Human Galactokinase (GALK) (AID 493189); further: 0% is about no effect
Outline: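 GALK (5 nM) with 35 uM ATP and 100 uM galactose in HEPES pH 8.0 with MgCl2, NaCl, DTT and BSA. Reaction ran 1 h at room temperature. Residual ATP read by Kinase-Glo Plus luminescence.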

[9] = Validation screen for small molecules that induce DNA re-replication in SW480 colon adenocarcinoma cells (AID 504364); further: 0% is about no effect
Outline: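 Hoechst-stained SW480 nuclei, imaged at 405 nm excitation after 48 hr compound exposure, were counted for elevated DNA content as the re-replication signal.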

[10] = molecular target: Voltage-gated inwardly rectifying potassium channel KCNH2 (Homo sapiens) (UniProt Q12809); test: qHTS Assay for Small Molecule Inhibitors of the Human hERG Channel Activity (AID 588834);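 further: top concentration of the series differs between compounds; on the % scale 0 is the no-effect control and ±100 the full control effect; lower thallium flux fluorescence means stronger hERG block; nearly all actives have a fitted effect of over 50% in size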
Outline: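 Thallium serves as surrogate for K+ influx through BacMam-delivered hERG in U2OS cells. Compounds are added for about 10 minutes after dye loading; stimulation buffer then starts flux, monitored kinetically on FDSS.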

[11] = molecular target: Calcium and integrin-binding protein 1 (Homo sapiens) (UniProt Q99828); test: Confirmatory qHTS for Identification of Calcium Integrin Binding Protein 1 (CIB1) Competitor (AID 1508617); further: on the % scale 0 is the no-effect control and ±100 the full control effect; nearly all actives have a fitted effect of over 65% in size
Outline: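 Compounds at up to 114 uM final met 1 uM GST-tagged CIB1 for 15 min at room temperature (HEPES pH 7.4, 5 mM CaCl2). FITC-labelled alphaIIb peptide, 100 nM, added; polarization read after 15 min more.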

Chain of Thyrotropin-releasing hormone receptor (Homo sapiens) (P34981 whole entry, looked up): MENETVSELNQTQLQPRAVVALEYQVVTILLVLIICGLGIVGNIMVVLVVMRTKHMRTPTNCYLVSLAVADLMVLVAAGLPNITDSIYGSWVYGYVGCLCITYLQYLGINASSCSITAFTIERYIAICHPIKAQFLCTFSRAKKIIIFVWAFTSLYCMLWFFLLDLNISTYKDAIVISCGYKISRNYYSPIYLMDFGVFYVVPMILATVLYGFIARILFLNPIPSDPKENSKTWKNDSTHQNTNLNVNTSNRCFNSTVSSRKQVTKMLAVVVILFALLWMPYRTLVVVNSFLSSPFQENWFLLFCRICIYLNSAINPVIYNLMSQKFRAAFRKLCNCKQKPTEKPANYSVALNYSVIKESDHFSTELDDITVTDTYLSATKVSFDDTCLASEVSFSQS
Chain of Calcium and integrin-binding protein 1 (Homo sapiens) (Q99828 whole entry, looked up): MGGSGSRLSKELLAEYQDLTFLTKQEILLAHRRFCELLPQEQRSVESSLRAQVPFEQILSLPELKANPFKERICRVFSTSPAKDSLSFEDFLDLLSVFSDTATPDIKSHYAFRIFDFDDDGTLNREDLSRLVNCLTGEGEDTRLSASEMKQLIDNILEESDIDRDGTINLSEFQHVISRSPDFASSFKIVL
Chain of Thyrotropin receptor (Homo sapiens) (P16473 whole entry, looked up): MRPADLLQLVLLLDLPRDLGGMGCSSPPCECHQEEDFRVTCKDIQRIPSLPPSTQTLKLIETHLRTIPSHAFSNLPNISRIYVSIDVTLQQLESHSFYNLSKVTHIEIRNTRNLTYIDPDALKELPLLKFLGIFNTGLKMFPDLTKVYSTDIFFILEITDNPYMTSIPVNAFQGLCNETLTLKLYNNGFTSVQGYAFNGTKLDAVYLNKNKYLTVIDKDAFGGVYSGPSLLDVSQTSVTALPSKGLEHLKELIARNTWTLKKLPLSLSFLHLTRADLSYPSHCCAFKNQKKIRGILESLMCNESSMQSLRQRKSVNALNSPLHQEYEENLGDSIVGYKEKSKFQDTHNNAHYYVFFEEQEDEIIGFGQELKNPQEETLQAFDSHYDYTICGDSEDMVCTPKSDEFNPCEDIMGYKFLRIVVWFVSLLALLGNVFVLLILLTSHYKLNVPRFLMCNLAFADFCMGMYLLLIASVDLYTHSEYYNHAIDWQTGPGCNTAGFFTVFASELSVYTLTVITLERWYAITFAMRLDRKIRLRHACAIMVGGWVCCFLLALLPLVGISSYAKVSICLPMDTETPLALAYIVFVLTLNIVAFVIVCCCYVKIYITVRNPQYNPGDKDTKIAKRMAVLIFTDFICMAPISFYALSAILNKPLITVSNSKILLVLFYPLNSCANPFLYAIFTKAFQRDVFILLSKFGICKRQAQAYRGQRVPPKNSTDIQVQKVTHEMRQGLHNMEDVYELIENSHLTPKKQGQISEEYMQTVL
Chain of Galactokinase (Homo sapiens) (P51570 whole entry, looked up): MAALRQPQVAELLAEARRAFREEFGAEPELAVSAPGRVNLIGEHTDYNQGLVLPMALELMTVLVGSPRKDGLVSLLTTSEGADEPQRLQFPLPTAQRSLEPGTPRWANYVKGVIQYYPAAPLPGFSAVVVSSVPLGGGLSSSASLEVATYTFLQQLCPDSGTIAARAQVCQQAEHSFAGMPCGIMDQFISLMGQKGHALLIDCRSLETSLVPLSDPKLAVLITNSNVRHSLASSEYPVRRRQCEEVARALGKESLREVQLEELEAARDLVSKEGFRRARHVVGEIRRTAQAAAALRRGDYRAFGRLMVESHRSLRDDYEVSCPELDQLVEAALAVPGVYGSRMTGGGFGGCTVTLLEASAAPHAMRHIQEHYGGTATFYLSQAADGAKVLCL
Chain of Voltage-gated inwardly rectifying potassium channel KCNH2 (Homo sapiens) (Q12809 whole entry, looked up): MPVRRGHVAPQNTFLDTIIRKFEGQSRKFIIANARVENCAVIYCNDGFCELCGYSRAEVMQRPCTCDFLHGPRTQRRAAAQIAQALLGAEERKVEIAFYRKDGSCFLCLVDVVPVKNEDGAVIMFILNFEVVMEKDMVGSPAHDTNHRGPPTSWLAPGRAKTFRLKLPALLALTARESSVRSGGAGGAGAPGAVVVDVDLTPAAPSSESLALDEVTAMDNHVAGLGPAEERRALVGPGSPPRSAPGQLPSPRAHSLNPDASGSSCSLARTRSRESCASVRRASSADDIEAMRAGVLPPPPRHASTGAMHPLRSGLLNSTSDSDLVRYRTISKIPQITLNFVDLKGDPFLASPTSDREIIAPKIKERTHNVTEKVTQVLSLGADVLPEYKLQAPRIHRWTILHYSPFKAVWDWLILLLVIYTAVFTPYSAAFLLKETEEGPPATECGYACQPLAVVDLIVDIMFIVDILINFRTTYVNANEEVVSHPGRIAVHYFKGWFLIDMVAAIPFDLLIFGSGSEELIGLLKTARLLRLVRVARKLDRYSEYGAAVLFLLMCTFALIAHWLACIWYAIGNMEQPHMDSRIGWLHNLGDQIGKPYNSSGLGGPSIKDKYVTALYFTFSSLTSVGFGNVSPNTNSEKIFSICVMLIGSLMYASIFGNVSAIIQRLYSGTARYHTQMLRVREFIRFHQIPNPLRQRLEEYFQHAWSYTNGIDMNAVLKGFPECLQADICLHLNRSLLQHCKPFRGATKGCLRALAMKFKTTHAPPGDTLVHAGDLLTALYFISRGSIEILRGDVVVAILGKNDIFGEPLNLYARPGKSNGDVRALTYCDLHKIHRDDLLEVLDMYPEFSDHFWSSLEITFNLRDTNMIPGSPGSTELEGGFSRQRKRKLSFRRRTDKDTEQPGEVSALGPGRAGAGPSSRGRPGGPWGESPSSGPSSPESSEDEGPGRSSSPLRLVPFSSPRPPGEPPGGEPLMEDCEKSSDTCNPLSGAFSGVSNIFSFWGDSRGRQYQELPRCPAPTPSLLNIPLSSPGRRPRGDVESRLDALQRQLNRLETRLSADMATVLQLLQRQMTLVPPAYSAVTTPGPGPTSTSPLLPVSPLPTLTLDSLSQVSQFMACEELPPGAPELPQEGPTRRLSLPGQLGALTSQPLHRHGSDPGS
Chain of ATP-dependent DNA helicase Q1 (Homo sapiens) (P46063 whole entry, looked up): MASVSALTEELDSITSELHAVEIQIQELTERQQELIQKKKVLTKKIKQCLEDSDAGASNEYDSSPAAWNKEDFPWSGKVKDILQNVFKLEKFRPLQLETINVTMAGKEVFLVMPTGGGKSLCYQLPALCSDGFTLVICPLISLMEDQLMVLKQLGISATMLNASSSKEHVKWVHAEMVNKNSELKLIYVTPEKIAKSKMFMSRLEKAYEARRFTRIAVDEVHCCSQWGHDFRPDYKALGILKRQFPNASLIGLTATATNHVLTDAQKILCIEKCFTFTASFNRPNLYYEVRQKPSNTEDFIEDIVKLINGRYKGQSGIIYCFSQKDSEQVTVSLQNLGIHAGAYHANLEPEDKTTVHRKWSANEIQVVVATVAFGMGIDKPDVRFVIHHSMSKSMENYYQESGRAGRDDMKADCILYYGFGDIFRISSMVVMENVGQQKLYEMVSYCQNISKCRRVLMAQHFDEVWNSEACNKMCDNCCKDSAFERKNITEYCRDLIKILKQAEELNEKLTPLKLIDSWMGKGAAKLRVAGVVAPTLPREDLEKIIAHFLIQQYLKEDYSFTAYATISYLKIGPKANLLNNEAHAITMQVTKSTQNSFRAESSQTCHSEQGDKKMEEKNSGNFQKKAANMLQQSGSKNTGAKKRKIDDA
Chain of DNA repair nuclease/redox regulator APEX1 (Homo sapiens) (P27695 whole entry, looked up): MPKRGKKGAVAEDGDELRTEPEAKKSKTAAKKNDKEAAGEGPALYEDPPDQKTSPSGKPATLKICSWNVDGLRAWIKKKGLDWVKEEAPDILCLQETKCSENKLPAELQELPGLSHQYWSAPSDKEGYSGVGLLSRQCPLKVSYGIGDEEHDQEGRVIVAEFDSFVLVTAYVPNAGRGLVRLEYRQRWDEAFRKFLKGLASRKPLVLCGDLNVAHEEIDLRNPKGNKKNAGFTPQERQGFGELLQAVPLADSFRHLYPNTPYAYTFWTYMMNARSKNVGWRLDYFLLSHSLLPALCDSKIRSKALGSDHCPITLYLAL

C[C@]12C=CC(=O)C=C1CCC1C2=CC[C@]2(C)[C@@H](C(=O)CN3CCN(c4cc(N5CCCC5)nc(N5CCCC5)n4)CC3)CC[C@@H]12 (stereo partly specified)
inactive: outcome [1] | Potency [2] | Potency [3] | outcome [6] | activation [7] 1.5% | outcome [8] | outcome [9] | Potency [10]
active: Potency [4] 13.1 µM | Potency [5] 13.1 µM

Fc1ccc(NC(=S)Nc2nnc(-c3ccncc3)s2)cc1C(F)(F)F
inactive: Potency [11]
